Source: PubChem BioAssay (NCATS)
Results filed as inconclusive are left out. Calls of active or inactive are those of the source. The call rests on the fitted dose curve; in most records, active means well fitted curve in the direction sought with a large enough effect; inconclusive means small, poorly fitted or top-dose-only effect, or another doubt; inactive means no such curve, though single readings can be large; an effect the other way counts as inactive or inconclusive.

Assays:
[1] = Confirmatory screen NINDS Rhodamine qHTS for Zika virus inhibitors (AID 1347161);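 further: purified Zika NS2B-NS3 protease with linked NS2B cofactor domain and Rhodamine110 peptide substrate; series mostly up to about 110 µM; nearly all actives have a fitted effect of over 60% in size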
Method in brief: (§1)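 Percent inhibition, normalized to uninhibited and enzyme-free controls, is fitted to a 4-parameter Hill equation. Fluorescence change comes from a 15-min cleavage of 1.5 microM bis-peptide Rhodamine110 substrate by 25 nM linked NS2B-NS3 at room temperature.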

[2] = qHTS to identify inhibitors of the type 1 interferon - major histocompatibility complex class I in skeletal muscle: primary screen against the NCATS Pharmaceutical Collection (AID 1347407);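 further: luminescence of HiBiT knocked into endogenous HLA-B as interferon-induced MHC class I level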; further: potency means the concentration at half of the fitted maximal effect
Method in brief: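 Luminescence from HiBiT-tagged endogenous HLA-B*08:01 served as the read-out of IFN-beta-induced MHC class I in CRISPR-engineered C25cl48 myoblasts. Cells received 4 ng/ml IFN-beta plus compound (high final 46 uM, […]) for 24 h.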

[3] = qHTS to identify inhibitors of the type 1 interferon - major histocompatibility complex class I in skeletal muscle: primary screen against the NCATS Mechanism Interrogation Plate v5.0 (MIPE) Libary (AID 1347411); further: nearly all actives have a fitted effect of over 65% in size; further: potency means the concentration at half of the fitted maximal effect
Method in brief: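 Luminescence from HiBiT-tagged endogenous HLA-B*08:01 served as the MHC class I read-out. CRISPR-engineered C25cl48 human myoblasts received 4.0 ng/ml IFN-beta plus compound for 24 hrs, with an 11-point, 1:3 series topping at 46 uM final.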

[4] = biological target: Protein phosphatase 1D (Homo sapiens) (UniProt O15297); experiment: Rhodamine-PBP qHTS Assay for Modulators of WT P53-Induced Phosphatase 1 (WIP1) (AID 1347425)
Method in brief: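 Steps: enzyme with Rh-PBP sensor and compounds, room-temperature incubation of 1 hr, baseline read, addition of VEPPL-pS-QETFS (10 uM final), kinetic fluorescence reads at 525/598 nm. Activity equals final minus baseline signal.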

[5] = Primary qHTS for inhibitors of La Crosse Virus (LACV) - induced cell death in SH-SY5Y cells (AID 1508616);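 further: top concentration of the series differs between compounds; higher means more rescue of cells from virus-induced death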
Method in brief: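 Protection against LACV-induced cell death is scored in SH-SY5Y cells exposed to compounds and virus (0.01 MOI) for 6 days. Data normalized to virus-infected DMSO wells and virus-free DMSO wells.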

[6] = biological target: Calcium and integrin-binding protein 1 (Homo sapiens) (UniProt Q99828); experiment: Primary qHTS for Identification of Calcium Integrin Binding Protein 1 (CIB1) Competitor (AID 1508620);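 further: GST tagged CIB1 binding a fluorescein labelled alphaIIb integrin peptide tracer; top concentration of the series differs between compounds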
Method in brief: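 Fluorescence polarization competition: CIB1-GST (1 uM final) preincubated with compound 15 min at room temperature, then FITC-labeled alphaIIb peptide (100 nM final) added for another 15 min. Polarization read at Ex 480/Em 540.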

[7] = Vero cells viability qHTS for Zika virus inhibitors (AID 1347167)
Method in brief: (§2)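 Counter-screen for cytotoxicity of hits from NS2B-NS3 protease qHTS. Overnight-attached cells (2.5 x 10^5 cells/mL, DMEM/4% FBS) were dosed in titration, incubated 24 to 48 hours, then assayed by CellTiter Glo.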

[8] = tested on: Zika virus NS2B-NS3 protease (linked construct); experiment: Primary screen NINDS Rhodamine qHTS for Zika virus inhibitors (AID 1347160); details: outcome: dose series up to 57.1 µM unless noted; further: nearly all actives have a fitted effect of over 55% in size
Method in brief: as §1

[9] = biological target: Protein phosphatase 1D (Homo sapiens) (UniProt O15297); experiment: RapidFire Mass Spectrometry qHTS Assay for Modulators of WT P53-Induced Phosphatase 1 (WIP1) (AID 1347424);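 further: amount of dephosphorylated VEPPL-S-QETFS peptide product formed by WIP1; series mostly up to about 63 µM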
Method in brief: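 WIP1 (10 nM final) was preincubated 1 h at room temperature with compounds in Tris-HCl pH 7.5, 30 mM MgCl2, TCEP, EGTA, BSA; 2 uM VEPPL-pS-QETFS phosphopeptide was added for 5 min, quenched with formic acid, and dephosphorylated product quantified by RapidFire MS.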

[10] = qHTS to identify inhibitors of the type 1 interferon - major histocompatibility complex class I in skeletal muscle: primary screen against the NCATS LOPAC collection (AID 1347405);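 further: lytic HiBiT luminescence reporting HLA-B protein level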
Method in brief: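 Luminescence from HiBiT fused to endogenous HLA-B in CRISPR-engineered human myoblasts served as the read-out. Cells received 4.0 ng/ml IFN-beta plus compound (seven concentrations, 1:4.3 steps, highest 46 uM final) for 24 hrs before lytic detection.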

[11] = qHTS for inhibitors of adenylyl cyclases using a fission yeast platform: a pilot screen against the NCATS LOPAC library (AID 1347410)
Method in brief: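 Fission yeast qHTS: CHP2027 cells (AC9-GNAS-PDE4D2, fbp1-GFP), 5x10^6 cells/mL working density, EMM + His/Lys/Ura; LOPAC at up to 57 µM final; 18 h dark, 30C; GFP by laser cytometry. DPI positive control, DMSO vehicle.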

[12] = Validation qHTS assay for inhibitors of Activation Induced Cytidine Deaminase (AID): UDG Counterscreen signal (AID 1347427)
Method in brief: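 Counterscreen read of UDG activity (2 U/mL, 4/3x) in the FRET deamination format with AID (1 uM, 4/3x), DJC20/DJC23 substrates (250 nM, 4x), 4 h at room temperature. NaOH stop, fluorescence at 560 ex/665 em.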

[13] = biological target: Single-stranded DNA cytosine deaminase (Homo sapiens) (UniProt Q9GZX7); experiment: Validation qHTS assay for inhibitors of Activation Induced Cytidine Deaminase (AID): AID signal (AID 1347429)
Method in brief: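 Fluorescence at 540 nm excitation and 590 nm emission reports ssDNA cytosine deamination by AID, with UDG in the same well. Compound-treated reactions ran 4 hr at room temperature with DJC20/DJC23 substrate, followed by 30 min NaOH treatment.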

[14] = biological target: Calcium and integrin-binding protein 1 (Homo sapiens) (UniProt Q99828); experiment: Validation qHTS for Identification of Calcium Integrin Binding protein 1 (CIB1) Competitor (AID 1508618)
Method in brief: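 In this qHTS validation, the LOPAC set (up to 114 uM) was tested for blocking CIB1 binding to a fluorescein-tagged alphaIIb peptide, with FP detection at 480/540 nm.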

[15] = HepG2 cells viability qHTS for Zika virus inhibitors (AID 1347168); further: potency means the concentration at half of the fitted maximal effect
Method in brief: as §2

[16] = Counterscreen qHTS for small molecule stabilizers of the endoplasmic reticulum resident proteome: GLuc-NoTag assay (AID 1508627);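 further: SH-SY5Y cells given compound then 100 nM thapsigargin to empty ER calcium; series mostly up to about 76 µM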
Method in brief: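 SH-SY5Y cells stably expressing constitutively secreted GLuc (no SERCaMP tag) were pre-incubated 5 h, treated with compound for 19 h, then 100 nM thapsigargin for 4 h at 37C; medium GLuc read by coelenterazine luminescence.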

[17] = Confirmatory qHTS for small molecule stabilizers of the endoplasmic reticulum resident proteome: Secreted ER Calcium Modulated Protein (SERCaMP) assay (AID 1508628); further: series mostly up to about 76 µM; nearly all actives have a fitted effect of over 40% in size
Method in brief: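 SH-SY5Y cells stably expressing GLuc-SERCaMP, treated 16 h with compound (primary 1.53, 7.67, 38.3 uM; confirmation 11 concentrations, up to 76.6 uM), then 100 nM thapsigargin for 4 h. Secreted Gaussia luciferase in medium read by coelenterazine luminescence.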

Measured: Potency

Calcium and integrin-binding protein 1 (Homo sapiens), sequence (Q99828 whole entry, looked up): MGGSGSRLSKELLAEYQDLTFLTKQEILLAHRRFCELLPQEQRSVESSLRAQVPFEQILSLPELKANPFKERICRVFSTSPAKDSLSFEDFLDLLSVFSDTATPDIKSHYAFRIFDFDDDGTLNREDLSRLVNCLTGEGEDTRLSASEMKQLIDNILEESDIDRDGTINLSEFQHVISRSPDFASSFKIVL
Single-stranded DNA cytosine deaminase (Homo sapiens), sequence (Q9GZX7 whole entry, looked up): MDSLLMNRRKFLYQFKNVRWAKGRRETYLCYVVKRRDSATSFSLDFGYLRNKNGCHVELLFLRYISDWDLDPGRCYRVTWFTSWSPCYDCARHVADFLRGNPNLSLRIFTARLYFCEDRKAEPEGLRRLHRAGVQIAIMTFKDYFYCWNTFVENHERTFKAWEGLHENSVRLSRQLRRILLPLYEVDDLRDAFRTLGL
Protein phosphatase 1D (Homo sapiens), sequence (O15297 whole entry, looked up): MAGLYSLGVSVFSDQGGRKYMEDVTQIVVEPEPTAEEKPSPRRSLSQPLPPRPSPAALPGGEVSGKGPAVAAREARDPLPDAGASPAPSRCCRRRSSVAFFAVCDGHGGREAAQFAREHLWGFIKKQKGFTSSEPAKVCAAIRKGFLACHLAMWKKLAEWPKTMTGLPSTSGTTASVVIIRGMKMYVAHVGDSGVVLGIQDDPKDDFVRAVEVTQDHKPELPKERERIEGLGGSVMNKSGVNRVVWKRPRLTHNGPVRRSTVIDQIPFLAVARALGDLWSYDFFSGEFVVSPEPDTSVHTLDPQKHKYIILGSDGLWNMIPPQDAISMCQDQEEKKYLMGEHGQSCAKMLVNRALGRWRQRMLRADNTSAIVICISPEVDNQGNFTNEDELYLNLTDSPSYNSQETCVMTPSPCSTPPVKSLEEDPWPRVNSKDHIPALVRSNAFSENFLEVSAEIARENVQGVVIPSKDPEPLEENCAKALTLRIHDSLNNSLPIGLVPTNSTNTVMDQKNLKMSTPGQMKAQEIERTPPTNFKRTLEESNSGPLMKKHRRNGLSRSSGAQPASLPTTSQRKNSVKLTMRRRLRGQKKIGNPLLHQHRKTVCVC

COc1ccc(-c2ccc3cc(C(=O)O)ccc3c2)cc1C12CC3CC(CC(C3)C1)C2
inactive: [1] | [2] | [3] | [4] | [5] | [6]

COc1cc(NCc2ccc3nc(N)nc(N)c3c2C)cc(OC)c1OC
inactive: [1] | [7] | [4] | [5] | [6]
active: [3] 26.2 µM

O=C(O)CCn1c2c(c3ccccc31)C[C@H](NS(=O)(=O)c1ccc(F)cc1)CC2
inactive: [8] | [9] | [4]

Nc1nc(F)nc2c1ncn2[C@@H]1O[C@H](CO)[C@@H](O)[C@@H]1O
inactive: [8] | [2] | [3] | [9] | [4] | [5] | [6]

CCN1CCCC1CNC(=O)c1cc(S(N)(=O)=O)ccc1OC (configuration not stated)
inactive: [10] | [11] | [12] | [13] | [5] | [14]

CC[C@H](C)C(=O)O[C@H]1C[C@@H](C)C=C2C=C[C@H](C)[C@H](CC[C@@H]3C[C@@H](O)CC(=O)O3)[C@H]21
inactive: [8] inactive [at 33.1 µM] | [3] | [4] | [5]

OCc1ccc(-c2nn(Cc3ccccc3)c3ccccc23)o1
active: [15] 11.7 µM
inactive: [7] | [10] | [11] | [3] | [12] | [13] | [5] | [14]

CC(C)(Sc1cc(C(C)(C)C)c(O)c(C(C)(C)C)c1)Sc1cc(C(C)(C)C)c(O)c(C(C)(C)C)c1
inactive: [1] | [2] | [9] | [4] | [5] | [6] | [16] | [17]

CC1(C)[C@H](C(=O)O)N2C(=O)C[C@H]2S1(=O)=O
inactive: [8] | [9] | [4] | [5] | [6]

Nc1nc(=S)c2[nH]cnc2[nH]1
inactive: [7] | [15] | [2] | [4] | [5] | [6]

CN(CCOc1ccc(CC2SC(=O)NC2=O)cc1)c1ccccn1 (configuration not stated)
inactive: [2] | [3] | [4] | [5] | [6]

Cc1cc(NS(=O)(=O)c2ccc(N)cc2)no1
inactive: [2] | [9] | [4] | [5]

CC(C)C1CCC(C(=O)N[C@H](Cc2ccccc2)C(=O)O)CC1 (some centres not stated)
inactive: [2] | [3] | [9] | [4] | [5] | [6]

CN(C)c1ccc(C(=C2C=CC(=[N+](C)C)C=C2)c2ccc(N(C)C)cc2)cc1
active: [2] 9.38 µM | [3] 3.7 µM
inactive: [9] | [4] | [6]

C#CCN[C@@H]1CCc2ccccc21
inactive: [2] | [9] | [4] | [5]

CC1=C(C(=O)O)N2C(=O)[C@@H](NC(=O)C(N)c3ccccc3)[C@H]2SC1 (some centres not stated)
inactive: [10] | [11] | [12] | [13] | [5] | [14] | [6]

CCOC(=O)c1ccc(C#Cc2ccc3c(c2)C(C)(C)CCS3)nc1
inactive: [2] | [3] | [9] | [4] | [5] | [6]

CCCc1cc(C(N)=S)ccn1
inactive: [2] | [3] | [9] | [4] | [5]

CC(C)(C)NC(=O)[C@H]1CC[C@H]2[C@@H]3CC[C@H]4NC(=O)C=C[C@]4(C)[C@H]3CC[C@]12C
inactive: [2] | [3] | [4] | [5] | [6]

C[C@@H](CN1CC(=O)NC(=O)C1)N1CC(=O)NC(=O)C1
inactive: [2] | [9] | [4]

CC(C)Cn1cnc2c(N)nc3ccccc3c21
inactive: [2] | [9] | [4] | [5]

CC(=O)Oc1ccccc1C(=O)Nc1ncc([N+](=O)[O-])s1
active: [3] 23.4 µM
inactive: [2] | [5] | [6]

CCOC(=O)c1ccc(OC(=O)CCCCCN=C(N)N)cc1
inactive: [2] | [9] | [4] | [5]

CCN(C)C(=O)Oc1cccc([C@H](C)N(C)C)c1
inactive: [2] | [9] | [4] | [5]

CCCCS(=N)(=O)CCC(N)C(=O)O (configuration not stated)
inactive: [10] | [11] | [12] | [13] | [5] | [14]

O=C(O)c1cc(=O)[nH]c(=O)[nH]1
inactive: [2] | [9] | [4] | [5]

CCCCOc1ccc(CC(=O)NO)cc1
inactive: [2] | [3] | [9] | [4] | [5] | [6]

CS(=O)(=O)c1ccc([C@@H](O)[C@@H](CO)NC(=O)C(Cl)Cl)cc1
inactive: [2] | [9] | [4] | [5]

O=C(O)CSCC(=O)NC1CCSC1=O (configuration not stated)
inactive: [2] | [3] | [4] | [5]

Cc1oc(=O)oc1CN1CCN(c2cc3c(cc2F)c(=O)c(C(=O)O)c2n3C(C)S2)CC1 (configuration not stated)
inactive: [2] | [3] | [9] | [4] | [5] | [6]

COCCCOc1cc(C[C@@H](C[C@H](N)[C@@H](O)C[C@H](C(=O)NCC(C)(C)C(N)=O)C(C)C)C(C)C)ccc1OC
inactive: [2] | [3] | [9] | [4] | [5] | [6]

CCN[C@H]1C[C@H](C)S(=O)(=O)c2sc(S(N)(=O)=O)cc21
inactive: [2] | [3] | [9] | [4] | [5]
